KB-3-1 cytotox – qHTS assay for MDR1-selective chemotherapeutics: Primary screen using the parental adenocarcinoma cell KB-3-1 | KB-3-1 viability, CellTiter-Glo ATP luminescence, 72 h | Potency, µM (top dose mostly 46.1 µM), usual class: cytotoxic | actives 1.4% (n = 400,000) | AID 1347075, 2019; further: nearly all actives have a fitted effect of over 60% in size
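Using CellTiter-Glo luminescence, growth of non-resistant KB-3-1 adenocarcinoma cells is assessed 72 h after pin-tool compound addition at 37 °C. Normalized responses across the concentration series yield fitted curves.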
VP16 counter – VP16 counterscreen qHTS for inhibitors of ROR gamma transcriptional activity; Potency, µM (titrated, usually from 53.6 µM), actives largely listed as inhibitors; Drosophila S2 Gal4-VP16 UAS-luciferase, luminescence, 20 h; actives 3.5% (n = 310,000);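 further: Gal4-VP16 expression switched on by copper sulfate through the metallothionein promoter; nearly all actives have a fitted effect of over 50% in size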
RORgamma inh – qHTS for inhibitors of ROR gamma transcriptional activity | Potency, µM (top dose mostly 53.6 µM), actives largely listed as inhibitors | actives 5.4% (n = 310,000) | Nuclear receptor ROR-gamma (Mus musculus), P51450 | Drosophila S2 Gal4-RORgamma UAS-luciferase reporter, 20 h; further: nearly all actives have a fitted effect of over 60% in size
Target sequence (P51450 whole entry, looked up, the tested form may be a part): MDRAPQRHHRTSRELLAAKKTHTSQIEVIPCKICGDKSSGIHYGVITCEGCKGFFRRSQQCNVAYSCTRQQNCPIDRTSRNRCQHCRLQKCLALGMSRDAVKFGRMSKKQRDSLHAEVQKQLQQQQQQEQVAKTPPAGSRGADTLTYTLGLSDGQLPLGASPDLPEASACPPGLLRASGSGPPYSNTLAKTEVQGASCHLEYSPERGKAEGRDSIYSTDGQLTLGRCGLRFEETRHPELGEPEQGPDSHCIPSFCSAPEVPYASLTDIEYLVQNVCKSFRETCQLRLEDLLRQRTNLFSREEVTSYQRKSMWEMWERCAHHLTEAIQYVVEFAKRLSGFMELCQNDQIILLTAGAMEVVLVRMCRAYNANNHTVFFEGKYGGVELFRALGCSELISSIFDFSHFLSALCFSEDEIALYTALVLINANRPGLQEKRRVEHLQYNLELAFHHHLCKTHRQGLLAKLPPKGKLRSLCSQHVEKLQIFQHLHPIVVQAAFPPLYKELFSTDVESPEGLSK
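Using a luciferase readout, inhibitors were identified by reduced reporter activity in Drosophila cells coexpressing a copper-inducible Gal4–ROR gamma fusion and UAS-driven Photinus luciferase, incubated 20 hr after 700 uM copper sulfate.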
MCF10A rerep – A quantitative high throughput screen for small molecules that induce DNA re-replication in MCF 10a normal breast cells | MCF 10A DNA re-replication, Hoechst nuclear intensity, 48 h | Potency, µM (series often up to 46.1 µM), actives largely listed as activators | actives 2.9% (n = 350,000); further: nearly all actives have a fitted effect of over 50% in size
KB-V1 cytotox – qHTS assay for MDR1-selective chemotherapeutics: Primary screen using the drug-selected MDR subline cells KB-V1 | KB-V1 MDR cells viability, CellTiter-Glo, 72 h | AID 1347076, 2019 | Potency, µM (top dose mostly 46.1 µM), actives largely listed as cytotoxic | actives 3.4% (n = 400,000); further: nearly all actives have a fitted effect of over 60% in size
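Luminescent ATP read-out (CellTiter-Glo, 10 min) measures survival of drug-selected KB-V1 MDR cells after 72 h, 37 degrees C compound exposure. Medium: phenol-red-free DMEM, 10% FBS. Values from fitted concentration-response curves.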
SW480 rereplic – A quantitative high throughput screen for small molecules that induce DNA re-replication in SW480 colon adenocarcinoma cells | SW480 DNA re-replication, Hoechst DNA content imaging, 48 h | Potency, µM (highest dose often 46.1 µM), actives largely listed as activators | actives 1.8% (n = 340,000); further: nearly all actives have a fitted effect of over 55% in size
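First, 250 cells per well were seeded. Next, compound or vehicle (23 nL) was pinned in, plates sat 48 hr at 37 C. Finally Hoechst was added for 40 min before fluorescence scanning.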
A number is an active result; . = inactive; ? = inconclusive; / = not tested or not shown; [ ] = dose if it differs, or a comment. Hits are enriched below; roughly 10% of the tested compounds scored in any of these assays. The call rests on the fitted dose curve; in most records, active means well fitted curve in the direction sought with a large enough effect; inconclusive means small, poorly fitted or top-dose-only effect, or another doubt; inactive means no such curve, though single readings can be large; an effect the other way counts as inactive or inconclusive.

SMILES	KB-3-1 cytotox	VP16 counter	RORgamma inh	MCF10A rerep	KB-V1 cytotox	SW480 rereplic
CC(=O)C1=C(O)C2(C)c3c(O)c(C)c(O)c(C(C)=O)c3OC2CC1=O (centres undefined)	.	/	/	/	16µM	/
CCN(C(=O)Cn1c(=O)oc2cc(S(=O)(=O)N3CCCCC3)ccc21)c1ccccc1	?	/	/	/	.	/
Oc1ccc(Cl)cc1C1C=C(c2ccc3c(c2)OCO3)NC(c2ccc(Br)cc2)N1 (centres undefined)	.	/	/	/	.	/
COc1cccc(Oc2nc(-c3ccncc3)nc3ccccc23)c1	?	.	.	18µM	?	.[9.22 µM]
CC(=O)Nc1ccc(NC(=O)c2cc3c(=O)n(Cc4cccnc4)ccc3nc2C)cc1	.	/	/	/	.	/
O=C(CNC(=O)c1cccc(Br)c1)N/N=C/c1cc(Br)cc(Br)c1O	.	13µM	2.5µM	.	.	.
O=C(CNC(=O)c1ccc(Br)cc1)c1ccc(Br)cc1	.	.	.	.	.	.
Cc1cccc(CNC(=O)Cn2c(-c3cccs3)cc3ccccc32)c1	.	/	/	/	.	/
O=C(CCc1nc2ccccc2[nH]1)Nc1ccc(F)cc1	.	.	.	.	12µM	.
COc1ccc(CN(C)CC(=O)NC2CCCc3ccccc32)cc1OC (centres undefined)	.	.[10 µM]	.	?	?	4.1µM
CCCCOC(=O)Nc1ccccc1C(=O)N1CCCC1	.	.	.	?	13µM	?
O=C(NC(=S)Nc1ccccc1[N+](=O)[O-])c1cncc(Br)c1	.	5.62µM	7.08µM	.	.	.
COc1ccc(-c2cc(NCc3ccccn3)n3ncnc3n2)cc1	.	?	2.8µM	.	.	.
Cc1ccc(Cn2c(N/N=C/c3ccncc3)nc3c2c(=O)n(C)c(=O)n3C)cc1	.	10µM	.	.	.	.
Cn1c(CNC(=O)c2ccco2)nnc1SCC(=O)c1ccc(Br)cc1	.	.	.	.	.	.
O=C(NNC(=S)NC(=O)C12CC3CC(CC(C3)C1)C2)c1ccncc1	?	.[0.365 µM]	?	.	?	?
Cc1occc1C(=O)N=Nc1c(O)n(C)c2ccccc12	.	.	.	.	.	?
Cn1c(=O)c(-c2cc(F)cc(F)c2)nc2cnc(Oc3cccc(Cl)c3)nc21	/	.	.	/	/	/
CCNC(=S)NNC(=O)c1csc(C)c1	.	?	13µM	.	.	.
CCOc1ccc(NC(=O)CSc2ncc3c(n2)-c2ccccc2N(Cc2ccccc2C)S3(=O)=O)cc1	.	/	/	/	.	/
O=C(CN1CCN(c2ccccn2)CC1)N1c2ccccc2CCc2ccccc21	.	.	.	.	5.8µM	.
C=C[C@]1(C)C=C2C(=O)[C@@]3(O)OC(=O)[C@@]4(CCCC(C)(C)[C@H]34)[C@@]2(O)CC1	4.6µM	/	/	/	?	/
CC(=O)c1c(C)[nH]c(C(=O)Nc2nc(-c3ccc(Cl)cc3)cs2)c1C	?	?	?	23µM	?	.
CCOc1ccc(NC(=O)C2CCC(CNS(=O)(=O)c3ccc(Br)s3)CC2)cc1 (centres undefined)	.	/	/	/	.	/
O=C(N/N=C\c1cccc(Cl)c1)c1ccc(Cn2cc(Br)c([N+](=O)[O-])n2)o1	?	.	?	?	21µM	?
SMILES	KB-3-1 cytotox	VP16 counter	RORgamma inh	MCF10A rerep	KB-V1 cytotox	SW480 rereplic
Cc1ccc(-c2csc3ncnc(Sc4nnc(CN5CCCCCC5=O)o4)c23)cc1	11.6µM	?	10µM	14.6µM	.	?
CCOc1ccc(NC(=O)C[n+]2ccc(N(C)C)cc2)cc1	10µM	.	.	.	.	.
CCCCCCn1cc(CN2CC(N3CCN(CCO)CC3)CS2(=O)=O)nn1 (centres undefined)	.	/	/	/	.	/
COc1ccc2c(c1)c1c(c(=O)n(CCc3ccccc3)c(=O)n1Cc1ccc(F)cc1)n2C	.	/	/	/	.	/
Cc1ccc(NC(=S)NNc2ncc(C(F)(F)F)cc2Cl)c(C)c1	.	?	10µM	.	.	.
Cc1cc(Cl)ccc1OCCSc1nnc(-c2cccs2)o1	.	/	/	/	.	/
Cc1nn(C)c(C(=O)NCc2ccc(Cl)cc2)c1Cl	.	4µM	?	.	?	.
COc1ccccc1CNc1ncnc2ccc(-c3ccccc3OC)cc12	/	22µM	?	/	/	/
CN(CC(=O)NC(=O)Nc1ccccc1F)Cc1ccccc1F	/	/	/	?	/	.
O=C(CSCn1nnc2c(=O)[nH]c(Cc3ccc(F)cc3)nc21)Nc1cccc(C(F)(F)F)c1	.	/	/	/	.	/
CC(=O)c1c(C)oc2ccc(N(C(=O)c3ccncc3)S(=O)(=O)c3ccc(C)cc3C)cc12	?	/	/	/	23.1µM	/
COc1ccc(OC)c(N/C=C/C(=O)c2ccccc2)c1	.	5µM	4.5µM	?	.	.
Cn1c(=O)c2cc(NC(=O)NCc3ccc(Cl)cc3Cl)ccc2n1Cc1ccccc1	.	/	/	/	.	/
CCN(CC)S(=O)(=O)c1cccc(C(=O)N[C@H](C(=O)Nc2nc3ccccc3s2)C(C)C)c1	.	.	.	.	.	.
Cc1nn(CCCC(=O)NCc2ccc(Cl)cc2)c(C)c1[N+](=O)[O-]	.	.	.	.	23µM	.
CCCn1nc(NC(=O)C(C)(C)C)c2cc3cc(OC)ccc3nc21	.	.	.	14.6µM	?	20.6µM
O=C(CSc1ncnc2sc3c(c12)CCCC3)c1ccccc1	?	.	.	.	.	.
S=c1nc(-c2cccc(Cl)c2)[nH][nH]1	.	?	13µM	.	.	.
Cc1ccc(OCCCC(=O)Nc2nc3ccccc3[nH]2)cc1	?	.	6.3µM	.	?	.
CC1=C(C(=O)Nc2cc(Cl)ccc2C)C(c2ccccc2F)n2ncnc2N1 (centres undefined)	.	/	/	/	18µM	/
COc1cc(/C=N/Nc2ncc(C(F)(F)F)cc2Cl)cc(OC)c1OC	.	20µM	?	?	?	7.3µM
Oc1c(C(Nc2cccnc2)c2ccccc2F)ccc2cccnc12 (centres undefined)	.	/	/	/	.	/
O=c1c(-c2cccs2)nc2cncnc2n1C1CC1	/	.	.	/	/	/
Cc1cccc(C(=O)NC(C)C(c2cccs2)N2CCOCC2)c1 (centres undefined)	.	.	.	.	.	.
Cc1c(C(=O)OCCOc2ccccc2)[nH]c2c1C(=O)CCC2	.	?	?	?	11.6µM	.
Cc1ccc(NC(=O)c2cn3c4c(ccc(Cl)c4c2=O)OC(C)C3)c(C)c1 (centres undefined)	.	/	/	/	.	/

Bioassay records: PubChem, National Center for Advancing Translational Sciences (NCATS)
